This note sets out measurements from PubChem BioAssay AID1259318 (Sanford-Burnham Center for Chemical Genomics, 2017).

Screen size: about 370,000 compounds; about 3,000 (0.81%) were called active. Only a selection was taken, and actives are over-represented in it overall. Unmarked numbers belong to inactive results.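 Rule for the calls: active = activity above about 14% (limit read from the data; passing the limit was not always enough); inactive = the rest.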

For the experiment, the target named is Nuclear receptor subfamily 1 group D member 1 (Homo sapiens) (UniProt P20393). Kind of experiment: Rev-erbα–DNA interaction modulation – biochemical, FITC-DNA, fluorescence polarization, uHTS, primary screen (AID 1259318).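 Note: 0% = DMSO wells with 35 nM protein and 100% = DMSO wells with 750 nM protein.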 The settings on record: Rev-erbα–FITC-DNA binding, 90 min, at 10 µM, hits give high values. On the technique in general: In fluorescence polarisation assays a small probe gives low polarisation when free and higher when bound to something large.
Chain of Nuclear receptor subfamily 1 group D member 1 (Homo sapiens) (P20393 whole entry, looked up): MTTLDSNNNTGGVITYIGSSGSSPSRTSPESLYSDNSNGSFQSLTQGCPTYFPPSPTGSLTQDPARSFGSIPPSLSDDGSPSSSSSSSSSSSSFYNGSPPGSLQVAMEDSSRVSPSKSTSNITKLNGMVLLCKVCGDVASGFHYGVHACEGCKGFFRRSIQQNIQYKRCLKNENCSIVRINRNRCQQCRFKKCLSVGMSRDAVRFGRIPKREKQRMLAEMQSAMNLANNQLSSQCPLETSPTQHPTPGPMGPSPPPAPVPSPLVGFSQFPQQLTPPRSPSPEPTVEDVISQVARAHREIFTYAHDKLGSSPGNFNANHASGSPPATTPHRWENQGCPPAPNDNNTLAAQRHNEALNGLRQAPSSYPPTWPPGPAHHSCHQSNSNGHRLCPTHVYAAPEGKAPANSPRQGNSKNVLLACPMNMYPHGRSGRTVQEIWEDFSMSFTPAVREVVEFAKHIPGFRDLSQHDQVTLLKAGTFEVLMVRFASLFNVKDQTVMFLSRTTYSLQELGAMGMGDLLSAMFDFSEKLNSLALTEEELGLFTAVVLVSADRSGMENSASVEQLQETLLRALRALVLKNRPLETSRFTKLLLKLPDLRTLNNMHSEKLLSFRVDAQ
As to `CCc1ccc2c(c1)NC(=O)C2(C)Cc1ccc(OC(F)(F)F)cc1` (stereo not drawn), the activity is 4.7%. In the case of `CCCCCCSc1ccc([C@@H]2[C@H]3C(=O)N(CC)C(=O)[C@H]3[C@]3(C(=O)OC)CCCCN23)cc1`, the activity was -1.1%.

With `Cc1cccc(NC(=O)CSc2nc3c(c(=O)[nH]2)CCC3)c1C`, the activity was -4.62%.

As for `CCn1c(SCC(C)=O)nc2sc3c(c2c1=O)CCCC3`, the activity is -1.07%.

For the compound `O=C(CSc1nc2[nH]c(=O)[nH]c(=O)c2s1)Nc1cccc(F)c1`, the activity is -1.8%. Take `COc1ccc(CN2C(=O)C(CC(=O)NCCCCc3ccccc3)CC(C(=O)N3CCOCC3)=C2C)cc1` (stereo not drawn): the activity was 0.56%. As to `Cc1ccc(-n2c(SCC(=O)NCCC3=CCCCC3)nc3n[nH]c(C)c3c2=N)cc1Cl`, the activity is 34.3% (active). On to `COC(=O)Cn1c(=NC(=O)CSCC(=O)Nc2cc(C)on2)sc2ccccc21`, for which the activity is 3.13%.

Turning to `CCN(CC)S(=O)(=O)c1cccc(NC(=O)c2ccc(S(=O)(=O)N3CCCC3)cc2)c1`, the activity was 5.55%. With `COc1ccc(NC(=O)CSc2ncnc3[nH]ncc23)cc1`, the activity is -0.29%. For `CCOC(=O)CNC(=O)CSc1ccc2nnc(-c3cccnc3)n2n1`, the activity is 3.05%. Regarding `O=C1CC(C(=O)O)NC(=S)N1` (stereo not drawn), the activity was -0.01%. `CCc1c(-c2ccccc2)nc(N)c(C#N)c1-c1cccs1`: the activity is 12%. For the compound `O=C(CSc1nc2ccccc2c(=O)n1CCCO)NC1CC1`, the activity was 4.03%. In the case of `CCOC(=O)c1cc(-c2ccc(Cl)s2)nc2c1c(C)nn2C` it was 11.4%; in that of `CCOc1ccc(NC(=O)CSc2ncnc3c2sc2ccccc23)cc1`, 298% (active); in that of `CC1CN(C(=O)c2ccc3c(c2)OCO3)OC(c2ccccc2)O1` (stereo not drawn), 8.07%. On to `CC(=O)C1(C(=O)Nc2nccs2)CC(c2ccccc2C(F)(F)F)=NO1` (stereo not drawn), for which the activity is 2.17%. Consider `Cc1cc(Br)cn2c(Cc3ccccc3C(F)(F)F)c(-c3ccc(Cl)cc3)nc12`, for which the activity was 24.8% (active). In the case of `C/C(=N\NC(=O)c1cc2c(s1)CCC(C)C2)c1cccnc1` (stereo not drawn) it was -5.04%; in that of `COc1ccc(CN(C(=O)CSc2nnc(-c3ccc(OC)c(OC)c3)o2)c2ccc(F)cc2)cc1`, 4.8%; in that of `Cc1ccc2nc(-c3ccc(NC(=O)CN(C)S(=O)(=O)c4ccccc4)cc3)sc2c1`, 8.26%. `O=C(CN1CCCc2ccccc21)NCc1ccc(F)cc1`: the activity was 0.36%. For the compound `CCc1ccc(C(=O)NNC(=O)C2CCN(c3ncnc4sc(C)c(C)c34)CC2)cc1`, the activity is -5.39%.

On to `CCCn1c(O)c(CN2CCCC(C)C2)c(C)c(C#N)c1=O` (stereo not drawn), for which the activity is 8.88%. Take `Fc1c(F)c(C(F)(F)F)c(F)c(F)c1N1CCN(c2ccc3nnc(C(F)(F)F)n3n2)CC1`: the activity was 28.7% (active). In the case of `COc1ccc(-c2csc3ncnc(N4CCN(S(=O)(=O)c5cccc(F)c5)CC4)c23)cc1` it was 3.12%.

Consider `CCOC(=O)C1=C(c2ccccc2)O/C(=C(/C(=O)OC)C(F)(F)F)S1`, for which the activity was 23.2% (active). Next, `O=S(=O)(c1ccccc1)c1nc(Cc2ccccc2)oc1N1CCOCC1`: -4.54%. With `CCN1CCN(C(=O)Cn2nc(C)n3c(cc4c(OC)cccc43)c2=O)CC1`, the activity is -9.03%. As to `COc1ccc(C(=O)CSc2nnnn2C)c(OC)c1`, the activity is 1.25%. As for `CO/N=C(\C(=O)N[C@@H]1C(=O)N2C(C(=O)O)=CCS[C@H]12)c1csc(N)n1`, the activity is -1.64%. As for `CC(=O)c1c(N2CCOCC2)nc(=S)n(Cc2ccccc2)c1C`, the activity was -2.43%. In the case of `COC(=O)[C@]12C[C@H](CC(=O)NCc3ccccc3)C(=O)N(CCC3=CCCCC3)C1=C[C@H](C(C)C)O[C@@H]2C1CC1`, the activity is -4.75%. Turning to `CCC(C)NC(=O)C1c2ccccc2C(=O)N1Cc1ccccc1` (stereo not drawn), the activity was -2.38%. In the case of `Cc1ccc(S(=O)(=O)N(Cc2cc3ccccc3[nH]c2=O)CC2CCCO2)cc1` (stereo not drawn), the activity was -1.97%.

`O=C(C1CCN(S(=O)(=O)Cc2ccccc2)CC1)N1CCCc2ccccc21`: the activity was -2.58%. As for `O=[N+]([O-])/C=C1\CCCCCN1`, the activity was -3.45%. Turning to `COCCCNc1nc2c(-c3cccc(C(F)(F)F)c3)nnn2c2ccccc12`, the activity was 15.6%. Turning to `COc1ccc(CNC(=O)c2nnn(CC(=O)Nc3cc(C)cc(C)c3)c2N)cc1`, the activity is 33.3% (active). Take `Clc1ccc2nc(CSc3ccccc3)cn2c1`: the activity was 6.58%. With `COc1ccc(C)cc1Nc1nc(C)nc2c1oc1ccccc12`, the activity was 53.9% (active). `Cc1cc(=O)oc(C)c1C(=O)NC1CC(C)(C)NC(C)(C)C1`: the activity was -3.78%.

Take `Oc1ccc2ccc3cccc[n+]3c2c1`: the activity was 34.3% (active). As for `COc1ccc(-c2nn(C)c(=O)c3ccccc23)cc1NC(=O)COc1ccccc1`, the activity was 25.4% (active). Consider `Cc1cc(C)c(/C=C2\C(=O)Nc3ccccc32)[nH]1`, for which the activity was 22.7% (active). As for `Cc1ccccc1NC(=O)C1CCN(c2ncccn2)CC1`, the activity is 4.79%. `c1ccc(-c2cc(-c3nnc4sc(-c5ccccn5)nn34)[nH]n2)cc1`: the activity was 22.2% (active). With `CC(C)(C)c1ccc(C(=O)Nc2cc(Cl)c(Br)cc2C(=O)O)cc1`, the activity was -8.64%. In the case of `COc1ccccc1CC1(C)C(=O)Nc2ccc(OC(F)(F)F)cc21` (stereo not drawn) it was 51.9% (active); in that of `CCCCCCCCCCCCCCCCO`, 2.41%. Regarding `COc1ccc(-c2c(C)cc3oc(=O)cc(-c4ccccc4)c3c2C)cc1C=O`, the activity is 18.5% (active).

`CCC(=O)Nc1ccc2c(c1)C(=O)N(C)[C@@H]1CC[C@@H](CC(=O)NCCc3ccccc3)O[C@H]1CO2`: the activity is 15.2%. For the compound `Cc1nc(N2CCN(c3ccccn3)CC2)c2c(C)c(C(=O)Nc3ccc(F)c(Cl)c3)sc2n1`, the activity was 32% (active).

For the compound `C=C1C(C(C)C)N(C)C2=NC(c3ccccc3)CC(=O)N12` (stereo not drawn), the activity is 0.81%. On to `O=C(O)c1ccn(COc2ccc(Br)cc2)n1`, for which the activity was -0.74%. As to `O=C(NCCCc1ccccc1)[C@H](Cc1ccccc1)NC1(C(=O)NCCc2c[nH]c3ccccc23)CCC1`, the activity is 1.61%. As to `Cc1sc2ncnc(N3CCC(C(=O)Nc4nc5ccc(Cl)cc5s4)CC3)c2c1C`, the activity is 42.2% (active). As to `COCCOC(=O)c1c(C)oc2cc(Br)c(OCC(N)=O)cc12`, the activity was -0.63%.

With `CC(NC(=S)Nc1ccccc1)C(c1cccs1)N1CCOCC1` (stereo not drawn), the activity was 4.26%. Turning to `CCCC1CCC2(CCCN2CCOC(=O)NCc2ccccc2)CC1` (stereo not drawn), the activity is 4.94%.

Regarding `Cc1nc2cc(NC(=O)CSc3nc4c(C)cccc4cc3C#N)ccc2s1`, the activity is 95.7% (active).

Consider `CCN(CC)C(=O)CSc1nnc(-c2cnccn2)n1-c1ccc(C)cc1`, for which the activity is 5.46%.

`COc1ccc(-c2noc(CCCC(=O)NC3CCCC3)n2)cc1OC`: the activity is -0.42%.

As to `O=C(CSc1nc2ncccc2[nH]1)Nc1ccc2c(c1)OCCO2`, the activity is -0.69%. With `CCOC(=O)c1c(NC(=O)CN2C(=O)NC3(CCC(C)CC3)C2=O)sc(C)c1CC` (stereo not drawn), the activity was 21.8% (active). `O=C(NCCCN1CCCCCC1)c1ccc(N2CCCC2=O)cc1`: the activity was -2.08%.

For the compound `COCCNc1nc(-c2ccccc2)nc2c1oc1ccccc12`, the activity was 7.87%. As for `CC(=O)c1cc(C#N)c(SCC(=O)Nc2nccs2)nc1C`, the activity is 30.9% (active). Turning to `CCCn1c(SCC(=O)c2ccc3c(c2)OCCO3)nnc1C(C)C`, the activity is -3.34%. For the compound `COc1ccc(CCNc2cc(C)nc3c(-c4ccc(Cl)cc4)c(C)nn23)cc1OC`, the activity was 7%. Take `c1ccc2c(-c3nn4nnnc4c4ccccc34)cccc2c1`: the activity was 28.7% (active).

With `CCC(C)NC(=O)c1cc(Cl)ccc1OC` (stereo not drawn), the activity is -0.16%.

`COC(=O)c1cc(S(=O)(=O)N2CCN(c3cc(C)ccc3C)CC2)c[nH]1`: the activity is 11.2%. Regarding `Cc1cc(=O)oc2c(C(=O)c3ccccc3)c(OCC(N)=O)ccc12`, the activity was 1.4%. As to `COc1ccc(-n2c(SCC(=O)Nc3ccccc3-c3ccccc3)nnc2-c2cccnc2)cc1`, the activity is -5.08%.

Turning to `CN(C(N)=NC(=O)/C=C/c1ccccc1)C(C#Cc1ccccc1)Cc1ccccc1` (stereo not drawn), the activity is -4.88%. As for `Cn1nccc1NS(=O)(=O)c1ccc(F)cc1`, the activity was 3.3%. Turning to `Cc1nc(CNc2ncnc3ccc(-c4ccc5c(c4)OCO5)cc23)cs1`, the activity was -0.38%. As to `COc1ccc(CNC(=O)COC(=O)/C=C/c2ccc(S(=O)(=O)N3CCOCC3)cc2)cc1`, the activity was -0.37%.

For `Cc1nnc(OCC(=O)NCCC2=CCCCC2)c2ccccc12`, the activity was -2.75%. In the case of `O=C(COC(=O)c1cccc(Cl)c1Cl)NC1CCCCCC1`, the activity is -4.74%.

Consider `NCC[C@@H](O)C(=O)N[C@@H]1C[C@H](N)[C@@H](O[C@H]2O[C@H](CN)[C@@H](O)[C@H](O)[C@H]2O)[C@H](O)[C@H]1O[C@H]1O[C@H](CO)[C@@H](O)[C@H](N)[C@@H]1O`, for which the activity was -0.91%.

As to `CCn1c(=O)cc(SCC(=O)NCCC2=CCCCC2)c2ccccc21`, the activity was -0.99%.

As to `Cc1nn(CC#N)c(=O)n1N(C)c1ncc(C(F)(F)F)cc1Cl`, the activity was 7.64%. Next, `CCOC(=O)c1cc(S(=O)(=O)NCCc2ccc(OC)c(OC)c2)cn1C`: 1.86%.

For the compound `CCOc1ccc(C(=O)Nc2nccs2)cc1[N+](=O)[O-]`, the activity was 13.7%. In the case of `COc1cc(/C=C/C(=O)n2cnc3ccccc32)cc(OC)c1OC` it was 11.5%.
